The values below come from PubChem BioAssay AID841 (Emory University Molecular Libraries Screening Center, 2007).

Molecules are shown by their SMILES. The whole screen tested about 140,000 compounds, of which about 2,100 (1.5%) were called active. Only a selection was taken, and actives are over-represented in it overall. A number with no mark means an inactive call. Cut-off read from the data, not from the text of the source: active = protection mostly above about 24% (no sharp cut-off); inactive = mostly below about 26%.

This assay in a line: blockers of measles virus-induced cell death – single point, MLSMR library, absorbance, measles RdRp inhibitor project, primary screen (AID 841). Particulars: Measles virus-infected cells, CPE protection, at 4 µM, hits give high values.
For `CC(=O)Nc1ccccc1C(=O)OCC(=O)c1cccc2ccccc12`, the protection (pct of control) was 26.2%. For `CC(C)N(CC#CCC1(O)c2ccccc2-c2ccccc21)C(C)C`, the protection (pct of control) was 14.5%.

In the case of `C=CCN1C(=O)C2(C(C(=O)OCC)=C(N)Oc3c2c(=O)oc2ccccc32)c2ccccc21` (stereo not given), the protection (pct of control) was 81% (active).

For the molecule `COc1c(O)ccc2c1-c1c3c(cc4c1C(C2)N(C)CC4)OCO3` (stereo not given), the protection (pct of control) was 6.07%. The value for `Cn1c(C(=O)N2CCC(C(=O)N3CCC4(CC3)OCCO4)CC2)cc2sccc21` was 8.88%. Consider `CN1CCN(c2cc(N3CCNCC3)ccc2[N+](=O)[O-])CC1`, for which the protection (pct of control) is 21.6%. Regarding `CN(C)c1ccc(/C=C2\CC3C4CC=C5CC(O)CCC5(C)C4CCC3(C)C2=O)cc1` (stereo not given), the protection (pct of control) was 2.96%. For the molecule `O=c1[nH]c(=S)n(C2CC2)c(O)c1/C=N/N1CCOCC1`, the protection (pct of control) was 5.81%. `CCC(=O)CC(c1ccc([N+](=O)[O-])cc1)c1c(O)c2ccccc2oc1=O` (stereo not given): the protection (pct of control) is 15.5%.

Regarding `CNC(=O)N(C)c1nnc(C(C)(C)C)s1`, the protection (pct of control) was 54.7% (active). The value for `COC(=O)C(O)(c1ccc(NC(=O)c2ccco2)c(OC)c1)C(F)(F)F` (stereo not given) was 3.68%. The figure for `CC(=O)N(C1=NCCCS1)c1ccccc1F` is 62.1% (active).

Take `CCOC(=O)C(O)(c1ccc(N)c(OC)c1)C(F)(F)F` (stereo not given): the protection (pct of control) was 3.68%. Consider `O=C(C1CC(=O)N(C2CCCC2)C1)N1CCC2(CC1)OCCO2` (stereo not given), for which the protection (pct of control) was 38.9% (active). Consider `c1ccc2sc(C3CCCNC3)nc2c1` (stereo not given), for which the protection (pct of control) was 54.6% (active). `CCN(N=Nc1nonc1OC)c1nonc1OC`: the protection (pct of control) was 5.4%. Consider `CCOC(=O)CC1=C(C(=O)OCC)C2(C(=O)N1)C(C(=O)OC)=C(N)Oc1ccccc12` (stereo not given), for which the protection (pct of control) was 9.79%. As for `Cc1cccc(OP(=O)(Oc2cccc(C)c2)OC(c2ccccc2)C(F)(F)F)c1` (stereo not given), the protection (pct of control) was 1.45%.

As for `CCOC(=O)C(O)(c1ccc(N=Cc2ccccc2O)c(C)c1)C(F)(F)F` (stereo not given), the protection (pct of control) is 5.53%. `Cc1nn(Cc2ccccc2Cl)c(Cl)c1C(=O)OC(C(=O)NC(N)=O)C(C)C` (stereo not given): the protection (pct of control) was 14%. With `COc1ccc(C2N3CC(C)(C)CN23)cc1` (stereo not given), the protection (pct of control) was 8.77%. Consider `CC(C(=O)Nc1ccc(Cl)cc1Cl)N1CC=C(c2ccccc2)CC1` (stereo not given), for which the protection (pct of control) was 9.49%. The figure for `Cc1nc2ccccn2c1P(=S)(N1CCCCC1)N1CCCCC1` is 4.18%; for `Cc1ccnc(-n2c(C)cc(/C=C3\C(=O)NC(=S)N(C)C3=O)c2C)c1` it is 5.91%. For `CN(C)C(=O)Oc1ccc(OCc2cccc[n+]2C)cc1`, the protection (pct of control) was 6.21%. Regarding `Cc1cccc(-n2c(O)c(/C=N/N3CCOCC3)c(=O)[nH]c2=S)c1`, the protection (pct of control) was 1.74%. As for `O=C1NC(=O)C(CCc2ccccn2)(Cc2cccc(Cl)c2Cl)C(=O)N1c1ccc(Br)cc1` (stereo not given), the protection (pct of control) was 10.4%. Consider `CCOC(=O)C(O)(c1ccc(NC(=O)c2ccco2)c(OC)c1)C(F)(F)F` (stereo not given), for which the protection (pct of control) was 39.8% (active).

Consider `Cc1ccc(N2C(=O)NC(=O)C(CCc3ccncc3)(Cc3cccc(Cl)c3Cl)C2=O)cc1` (stereo not given), for which the protection (pct of control) was 7.36%. In the case of `COC(=O)CN1C(=O)C2(C(C(=O)OC)=C(N)Oc3ccccc32)C2=C1CC(C)(C)CC2=O` (stereo not given), the protection (pct of control) is 2.86%.
